High-throughput results as filed in PubChem.
In the library only some 2.8% were active in any assay of this set; here they are far more common.
GLP1R ag = qHTS of GLP-1 Receptor Agonists | HEK293 GLP-1R CRE-luciferase, luminescence, 4-6 h; cells express a hypersensitive GLP-1R form | Potency, µM (doses to about 45.6 µM), inactives show at the highest dose activation, usual class: activators | hit rate 0.007% among 380,000; note: potency is the fitted concentration of half-maximal effect; % of control where 0% means no effect
Target sequence (P43220 whole entry, looked up): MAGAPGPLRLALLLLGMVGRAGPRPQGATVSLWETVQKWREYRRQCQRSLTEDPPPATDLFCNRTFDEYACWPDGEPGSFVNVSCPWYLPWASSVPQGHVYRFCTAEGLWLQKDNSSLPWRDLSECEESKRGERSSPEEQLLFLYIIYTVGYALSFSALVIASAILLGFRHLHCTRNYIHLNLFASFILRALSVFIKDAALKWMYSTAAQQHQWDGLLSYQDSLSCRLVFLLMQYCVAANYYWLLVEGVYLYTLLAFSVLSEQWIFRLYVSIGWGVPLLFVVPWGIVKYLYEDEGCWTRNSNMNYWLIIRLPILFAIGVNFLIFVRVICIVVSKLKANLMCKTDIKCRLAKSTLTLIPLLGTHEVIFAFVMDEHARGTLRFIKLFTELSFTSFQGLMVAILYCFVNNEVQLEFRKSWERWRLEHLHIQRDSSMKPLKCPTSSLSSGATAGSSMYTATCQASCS
GLP-1R inv ag = qHTS of GLP-1 Receptor Inverse Agonists (Inhibition Mode). Glucagon-like peptide 1 receptor (Homo sapiens), P43220. HEK293 GLP-1R CRE-luciferase, luminescence, 24 h; GLP-1R form is constitutively active. Potency, µM (titrated, usually from 38.3 µM), without a hit: at the top dose activity change, negative = inhibition, actives largely listed as inhibitors. hit rate 1.6% among 410,000; note: potency is the fitted concentration of half-maximal effect; % is set by controls: 0 for no effect and ±100 for the full control effect; nearly all actives have a fitted effect of over 55% in size
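HEK293 cells stably co-expressing a cAMP-responsive luciferase reporter and constitutively active GLP-1R were seeded, incubated 12 h, then exposed to compounds for 24 h at 37 C. Luminescence was read 12 min after detection reagent; inverse agonists lower signal.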
HEK293 tox = qHTS of GLP-1 Receptor Inverse Agonists: Cytotox Screen. HEK293 cAMP-luciferase reporter cells, luminescence, 24 h. Potency, µM (top dose mostly 38.3 µM), for the others: top-dose activity change, negative = inhibition, actives largely listed as inhibitors. hit rate 0.13% among 410,000. AID 624418, 2012;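 note: loss of luciferase light is scored as toxicity; potency is the fitted concentration of half-maximal effect; % is set by controls: 0 for no effect and ±100 for the full control effect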
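A 23 nL compound transfer followed 12 hours of cell culture at 37 deg C; exposure then lasted 24 hr. Luciferase assay detection reagent was dispensed and plates read for luminescence after a 12 min room-temperature wait.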
GLS inhibitor = qHTS for Inhibitors of Glutaminase (GLS); AID 624170, 2012; GLS enzymatic activity, qHTS titration; hit rate 0.21% among 410,000; Glutaminase kidney isoform, mitochondrial (Homo sapiens), O94925; Potency, µM (doses to about 45.5 µM), for inactives: at the top dose activity change, negative = inhibition, actives largely listed as inhibitors; note: potency is the fitted concentration of half-maximal effect; % is set by controls: 0 for no effect and ±100 for the full control effect
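hKGA; 45 mM KH2PO4 pH 8.2 + 0.02% Tween-20; cpd via pin tool; 1 mM Gln soln; GluOx/HRP/Amplex Red; RT 30 min; fluor. t0 & final.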
KCNH2 3.1 block = qHTS for Inhibitors of KCHN2 3.1: Mutant qHTS. U2OS KCNH2 3.1, thallium flux FluxOr; stronger effect = lower value. hit rate 0.95% among 340,000. AID 720553, 2013. activity change, % (tested at about 1.8 µM);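 active = maximum activity change below -70%; inconclusive = maximum activity change from -70% to -50%; inactive = maximum activity change above -50%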;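 note: thallium influx rate constant from kinetic fluorescence after stimulation buffer; % is set by controls: 0 for no effect and ±100 for the full control effect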
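Measured as rate of thallium-driven FluxOr signal in transduced U2OS cells carrying the 3.1 channel, read kinetically for 2 min upon stimulation; values are rate constants scaled to DMSO control wells.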
KCNH2 WT inh = qHTS for Inhibitors of KCHN2 3.1: Wildtype qHTS; activity change, % at 1.84 µM; AID 720551, 2013; U2OS, BacMam KCNH2, thallium flux FluxOr; stronger effect = lower value; Voltage-gated inwardly rectifying potassium channel KCNH2 (Homo sapiens), Q12809; hit rate 0.37% among 340,000;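 active = maximum activity change below -70%; inconclusive = maximum activity change between -70% and -50%; inactive = maximum activity change above -50%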; note: % is set by controls: 0 for no effect and ±100 for the full control effect
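U2OS cells transduced with wild-type KCNH2 virus are loaded with FluxOr dye for 45 min, and thallium flux is measured in kinetic reads before and after stimulation buffer. Rate constants are normalized to DMSO controls.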
* marks the source's active call; other numbers are inactive results; i = inactive; ? = inconclusive; / = not tested or not shown; ! = a repeat was not active; [ ] = another dose, or the depositor's remark. Unless noted, calls come from the whole dose curve; as a rule, active = well fitted curve in the direction sought with a large enough effect; inconclusive = small, poorly fitted or top-dose-only effect, or another doubt; inactive = no such curve, though single readings can be large; an effect the other way counts as inactive or inconclusive.

SMILES | GLP1R ag | GLP-1R inv ag | HEK293 tox | GLS inhibitor | KCNH2 3.1 block | KCNH2 WT inh
Cc1ccccc1NC(=O)CCl | 1% | 7% | -11% | -4% | 10 | -3
COC(=O)C1=C(c2cccc(OC)c2OC)C[C@@H]2CC[C@H]1N2C(=O)NCCS(C)=O (some centres undefined) | 3% | 10% | 5% | -4% | 6 | -163*
CCOc1ccc(-c2cc(C(=O)N3CCN(c4cccc(C(F)(F)F)c4)CC3)c3ccccc3n2)cc1 | / | ? | -13% | 6% | / | /
C[C@]12CCC(=O)C=C1CC[C@H]1C2CC[C@@]2(C)[C@@H]1CC[C@]2(C)O (some centres undefined) | 10% | / | / | 4% | / | /
O=c1c2ccccc2nc(/C=C/c2ccc(O)cc2)n1-c1ccccc1O | -2% | ? | 75% | -1% | 8 | 3
COC(=O)[C@]1(C)C[C@H]1[C@H](NP(=O)(c1ccccc1)c1ccccc1)c1ccccc1 | -5% | -26% | -8% | 7% | 8 | -2
O=C(NC(c1ccc(F)cc1)c1ccc2ccccc2n1)C1CCN(CCOc2ccc(Cl)cc2)CC1 (centres undefined) | -6% | 6.3µM* | ? | 9% | / | /
CCN(CC)CC(O)c1ccc(C2CCCC2)cc1 (centres undefined) | -1% | 7.1µM* | 10% | 1% | -22 | 10
Cc1ccc(-n2c(/C=C/c3ccc(Br)s3)nc3ccccc3c2=O)cc1C | / | 11µM* | -3% | 6% | / | /
Cc1c(CCNS(=O)(=O)c2ccccc2)sc2nc(-c3ccc(Cl)cc3)nn12 | / | ? | -12% | -7% | / | /
O=C1OC(c2cc(I)c(O)c(I)c2)(c2cc(I)c(O)c(I)c2)c2ccccc21 | -4% | / | / | 25µM* | / | /
C=C(C)[C@@]12OC3(c4ccccc4)O[C@@H]1C1[C@@H]4O[C@]4(CO)[C@@H](O)[C@]4(O)C(=O)C(C)=C[C@H]4[C@@]1(O3)[C@H](C)[C@H]2OC(=O)/C=C/C=C/c1ccccc1 (some centres undefined) | -2% | 2.8µM* | -25% | -2% | -21 | 21
Cn1c(=O)[nH]c(=O)c2c1nc([N+](=O)[O-])n2Cc1ccccc1 | -5% | ? | 10µM* | 2% | -4 | 4
Cc1ccc(-c2cc(C(=O)N3CCN(c4ncccn4)CC3)c3ccccc3n2)cc1 | -4% | ? | ? | 1% | -71* | -7
CCOC(=O)C1(CCOc2ccccc2)CCN(Cc2ccc(C)s2)CC1 | 4% | ? | -29% | 12% | -84* | -94*
CN[C@H](C)Cc1ccccc1 | 15%[96 µM] | / | / | -6%[99.4 µM] | / | /
COc1ccc(-c2ccc3n2Cc2cnnn2-c2ccccc2-3)cc1 | -1% | 0% | -6% | 1% | -16 | 1
O=c1[nH]c(CN2CC=C(c3ccccc3)CC2)nc2scc(-c3ccccc3)c12 | -4% | ? | -17% | -19% | 5 | -3
COC(=O)C1=C(c2ccc(OC(F)(F)F)cc2)C[C@@H]2CC[C@H]1N2C(=O)N1CCC(C)CC1 | 20% | ? | -16% | 0% | -15 | 22
COc1ccc(C(CC(=O)Nc2ccccn2)N2Cc3ccccc3C2=O)cc1 (centres undefined) | 16% | 63% | -9% | -18% | 8 | -6
COC(=O)c1cn(S(=O)(=O)c2ccccc2)c2ccccc12 | 22% | ? | 0% | -10% | 2 | 2
COc1ccc(OCC(=O)N2CCCC(N3CCN(c4ccccc4C)CC3)C2)cc1 (centres undefined) | -1% | ? | -8% | 17% | -74* | 16
CCN(CC)CCNC(=O)c1nn(-c2ccc(Cl)cc2)c2c1CCc1cc(OC)ccc1-2 | -1% | 4.5µM* | ? | -5% | ? | -47
O=C(/C=C/c1ccc(F)cc1)NNC(=O)CCN1CCN(Cc2ccccc2)CC1 | 2% | ? | -1% | 12% | -105* | 21
